Assay outcomes (PubChem BioAssay)
An excerpt weighted towards active compounds, which were near 11% of everything screened.
NPSR antagonist = neuropeptide S receptor (human) antagonism, cAMP | Potency, µM (highest dose often 38.3 µM), for inactives: at the top dose activity change, negative = inhibition, most hits filed as inhibitors | actives 1% (n = 220,000) | Q6W5P4 | CHO-NPSR cells, cAMP TR-FRET, antagonist mode; active = well fitted curve in the direction sought with a large enough effect; inconclusive = small, poorly fitted or top-dose-only effect, or another doubt; inactive = no such curve, though single readings can be large; an effect the other way counts as inactive or inconclusive; note: potency is the fitted concentration of half-maximal effect; nearly all actives have a fitted effect of over 50% in size
Target sequence (Q6W5P4 whole entry, looked up): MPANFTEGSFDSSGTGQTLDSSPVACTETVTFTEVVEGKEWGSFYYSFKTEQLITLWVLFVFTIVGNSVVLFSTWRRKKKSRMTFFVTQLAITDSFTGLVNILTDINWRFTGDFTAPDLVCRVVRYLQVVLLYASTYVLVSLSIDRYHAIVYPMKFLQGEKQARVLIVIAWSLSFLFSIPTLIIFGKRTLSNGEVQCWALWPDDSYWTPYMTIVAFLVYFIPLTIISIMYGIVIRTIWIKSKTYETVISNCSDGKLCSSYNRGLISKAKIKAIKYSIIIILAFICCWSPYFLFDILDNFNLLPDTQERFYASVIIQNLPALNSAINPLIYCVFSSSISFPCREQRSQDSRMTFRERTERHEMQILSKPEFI
ALDH1A1 block = ALDH1A1 (human) enzyme inhibition; P00352; Purified ALDH1A1, NADH fluorescence, propionaldehyde substrate; Potency, µM (series often up to 75.3 µM), without a hit: at the highest dose activity, negative = inhibition, usual class: inhibitors; actives 7.3% (n = 220,000); AID 1030;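 note: potency is the fitted concentration of half-maximal effect; plate controls were no enzyme wells and a reference inhibitor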
Target sequence (P00352 whole entry, looked up): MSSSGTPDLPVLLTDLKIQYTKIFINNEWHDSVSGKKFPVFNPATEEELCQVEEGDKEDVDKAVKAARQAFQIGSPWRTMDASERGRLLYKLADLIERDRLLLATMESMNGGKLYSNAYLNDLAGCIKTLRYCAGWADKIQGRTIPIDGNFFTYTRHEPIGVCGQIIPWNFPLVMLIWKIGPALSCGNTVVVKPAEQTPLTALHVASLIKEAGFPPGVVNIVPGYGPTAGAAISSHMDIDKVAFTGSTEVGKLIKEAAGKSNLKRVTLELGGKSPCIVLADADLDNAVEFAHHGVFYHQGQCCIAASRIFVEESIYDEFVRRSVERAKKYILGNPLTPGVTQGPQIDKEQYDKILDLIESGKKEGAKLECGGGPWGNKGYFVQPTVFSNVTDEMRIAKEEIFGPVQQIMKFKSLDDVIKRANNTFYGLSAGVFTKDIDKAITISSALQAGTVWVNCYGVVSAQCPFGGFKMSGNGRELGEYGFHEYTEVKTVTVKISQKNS
IMPase Li inh = cell-permeable IMPase inhibitors with lithium potentiation | CHO-M1 cells, IP1 TR-FRET (IP-One), carbachol + lithium | Potency, µM (series often up to 59.4 µM), inactives show at the top dose activity, negative = IMPase inhibition, actives largely listed as inhibitors | actives 0.35% (n = 210,000) | AID 1457; active = well fitted curve in the direction sought with a large enough effect; inconclusive = small, poorly fitted or top-dose-only effect, or another doubt; inactive = no such curve, though single readings can be large; an effect the other way counts as inactive or inconclusive;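 note: IP1 builds up when IMPase is blocked and the TR-FRET signal falls; potency is the fitted concentration of half-maximal effect; plate controls were basal vehicle for no effect and high inhibitor control for full effect; nearly all actives have a fitted effect of over 50% in size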
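IP1 accumulation measured by competitive TR-FRET in lysed CHO-M1 cells after 30 min compound exposure at 37C, with a small lithium addition to potentiate weak responses. Hill-equation AC50 from ratio and donor-channel data.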
IMPase inh = cell-permeable inhibitors of inositol monophosphatase (IMPase). 120,000 tested, under 10 active. CHO-M1 cells, IP1 accumulation, HTRF TR-FRET ratio. inhibition (IP1 accumulation), % at 46.1 µM. AID 901. P97697; active = well fitted curve in the direction sought with a large enough effect in the signal ratio, not every such curve was filed as active; inconclusive = small, poorly fitted or top-dose-only effect, or a change in a side signal; inactive = no such curve, though single readings can be large or run the other way; the % refers to the signal ratio;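 note: cells stimulated with carbachol in lithium chloride buffer; plate controls were DMSO basal wells for no effect and reference inhibitor wells for full effect; higher means more IMPase inhibition seen as more IP1 and lower FRET ratio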
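Seeded CHO-M1 cells were dosed with compound at up to 46 uM, stimulated with carbachol for 30 min, then lysed in IP-One detection reagents. Higher IP1 lowers the TR-FRET signal.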
PNC inhibitor = perinucleolar compartment assembly inhibition | activity change (PNC), negative = inhibition, % at 10 µM | AID 2417 | PC3M PTB-GFP, PNC prevalence imaging, 16 h; hits give low values | actives 3.1% (n = 140,000);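 active = readout at or below -70, meaning at least 70% loss of cells showing the perinucleolar compartment, a nuclear body marking cancer cells; inconclusive = readout between -30 and a set limit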;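 note: plate controls were DMSO wells for no effect and camptothecin positive control wells for full effect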
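Read-out is percentage of cells bearing a perinucleolar compartment, from automated 20x imaging of fixed, Hoechst-stained PC3M PTB-GFP cells. Cells were seeded 4 h, then exposed 16 h to compound (23 nl of library stock) in duplicate plates.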
HPGD inh = blocks human HPGD enzyme activity | actives 4.3% (n = 150,000) | AID 894 | P15428 | purified HPGD, NADH fluorescence kinetic, PGE2 substrate | Potency, µM, inactives show at the highest dose activity change, negative = inhibition, hits mostly inhibitors; note: potency is the fitted concentration of half-maximal effect
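20 nM HPGD preincubated 15 min at room temperature with compound in 50 mM Tris-HCl pH 8, 0.01% Tween 20. Started with 1 mM NAD+ and 30 uM prostaglandin E2; NADH fluorescence (360/450 nm) read 5 times over 30-s intervals, last minus first.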
* = called active by the depositor; ? = inconclusive; . = not tested or not shown; [ ] = dose if it differs, or a comment. Unless noted, calls come from the whole dose curve; as a rule, active = well fitted inhibition curve with a large enough effect (not every such curve was filed as active); inconclusive = small, poorly fitted or top-dose-only effect, or another doubt; inactive = no such curve, though single readings can be large or run the other way. Unless noted, % is set by controls: 0 for no effect and ±100 for the full control effect.

SMILES | NPSR antagonist | ALDH1A1 block | IMPase Li inh | IMPase inh | PNC inhibitor | HPGD inh
O=C(N/N=C\c1ccc([N+](=O)[O-])s1)c1cncc(Br)c1 | -6% | 6% | 1% | . | -102* | -4%
COc1ccc(NC(=O)CSC2=Nc3ccccc3C3=NC(CCC(=O)NC4CCCCC4)C(=O)N23)cc1Cl (centres undefined) | . | . | . | -3 | . | .
Cc1ccc(SC(CC(=O)c2ccc(C)cc2)C(=O)O)cc1 (centres undefined) | -29%[46.1 µM] | 0.13µM* | 20%[38.3 µM] | 8 | ? | -20%
CC(=O)c1ccc2c(c1)OCCOCCOCCOCCOCCO2 | 19% | . | . | . | . | .
COCCNC(=S)Nc1ccc(N2CCCCC2)cc1 | 4% | 8.9µM* | 6% | . | . | .
COCc1nc2ccccc2n1CCCOc1ccccc1 | -11%[46.1 µM] | -5% | -7%[38.3 µM] | 4 | -106* | -11%
Cc1cccc(NC(=O)CS(=O)(=O)c2cn(C)c3ccccc23)c1C | 3%[46.1 µM] | ? | 31%[38.3 µM] | 3 | 33 | -11%
O=C(O)C1CCN(c2nc(-c3ccccc3)nc3c2oc2ccccc23)CC1 | -15%[46.1 µM] | ? | . | 11 | 1 | .
O=C(O)c1cc([N+](=O)[O-])ccc1NCc1ccccc1 | -35% | -6% | 0% | . | . | .
COc1ccc(NC(=O)CSc2nc3[nH]ncc3c(=O)n2-c2ccccc2C)cc1OC | 15% | 28µM* | 12% | . | ? | -8%
CC(O)C(O)C(O)C(O)C1NCCS1 (centres undefined) | 2%[46.1 µM] | -7% | 3%[38.3 µM] | 0 | 7 | -7%
Nc1nc(C(=O)N2CCOCC2)nn1S(=O)(=O)c1ccc(Cl)cc1 | 4%[46.1 µM] | 18% | 17%[38.3 µM] | 8 | ? | -4%
CSc1nc(C)cc(C)c1S(=O)(=O)c1ccccc1C | -18%[46.1 µM] | 6% | 9%[38.3 µM] | 5 | -12 | -9%
CSc1cccc(NC(=O)/C=C/c2ccco2)c1 | 5% | 3.2µM* | -5% | . | . | .
C#CCNC(=O)C1CCN(c2ccc(S(=O)(=O)N3CCOCC3)cc2Cl)CC1 | -10% | -3% | 9% | . | . | .
CCCC(C(=O)NC1CCCC1)N(C(=O)Cn1nnc(-c2ccc(C)o2)n1)C1CCCC1 (centres undefined) | -16%[46.1 µM] | 25µM* | 7%[38.3 µM] | 5 | ? | ?
Nc1n[nH]c(C(F)(F)F)c1-c1ccccc1 | 11% | 0% | 8% | . | . | .
O=C1c2cccnc2C(Nc2ccc(Br)cc2)N1Cc1cccs1 (centres undefined) | -19% | 6.3µM* | 2% | . | . | .
CC(=O)NCCCCCC(=O)O | . | 9% | -1% | . | . | -6%
O=C1CCCN1CCC1CCN(C2CC(=O)N(Cc3ccc(N4CCCC4=O)cc3)C2=O)CC1 (centres undefined) | 1%[46.1 µM] | ? | 20%[38.3 µM] | -7 | ? | 5%
O=C(OCc1nnc(-c2ccccc2)o1)c1cccnc1Cl | 7% | 0% | -1% | . | . | .
O=C(CN1CCOCC1)Nc1ccc(C2CCCCC2)cc1 | -7%[46.1 µM] | 25µM* | 0%[38.3 µM] | -4 | 7 | 16µM*
Cc1c(N2C(=O)c3ccc(Br)cc3C2=O)c(=O)n(-c2ccccc2)n1C | -4%[46.1 µM] | 2% | 12%[38.3 µM] | 10 | 35 | 1%
CC(C(=O)NCCN1C(=O)S/C(=C\c2cccnc2)C1=O)N1C(=O)c2ccccc2C1=O (centres undefined) | -5% | 1% | 4% | . | -105* | -6%
O=c1[nH]c(O)c(/C=C2\C=Nc3ccccc32)[nH]1 | 43% | -7% | . | . | . | .
SMILES | NPSR antagonist | ALDH1A1 block | IMPase Li inh | IMPase inh | PNC inhibitor | HPGD inh
Nn1c(-c2ccccc2Cl)nnc1-c1ccccc1Cl | -11%[46.1 µM] | ? | 13% | -1 | 262 | -27%
CCN(CC)CCCNCC(=O)Nc1cc(C)on1 | 8% | ? | 5% | . | . | .
O=C1CSC(=S)N1N1C(=O)c2cccc([N+](=O)[O-])c2C1=O | -49% | 7.9µM* | 12% | . | . | .
CCCOc1c(Cl)cc(/C=N/O)cc1OCC | 2%[46.1 µM] | ? | 81%[38.3 µM] | 5 | -1 | 25µM*
COCCn1c(C)cc(/C=C2/NC(=O)N(c3ccc(Cl)cc3)C2=O)c1C | -16% | -7% | -5% | . | -114* | -21%
O=Cc1cccn1-c1ncc(Br)cn1 | 7% | ? | -3% | . | . | .
COc1cccc(NC(=O)c2ccc3c(c2)N(CC(=O)N2CCCCC2)C(=O)C(C)(C)O3)c1 | -5%[46.1 µM] | -4% | -8%[38.3 µM] | 4 | 19 | -6%
CC1CCN(c2nc3c(c(=O)[nH]c(=O)n3C)n2CC(C)CSc2nnnn2-c2ccccc2)CC1 (centres undefined) | 4% | 20µM* | 10% | . | 7 | -5%
O=C(Oc1ccc2ccccc2c1Cl)N1CCCC1 | -10%[46.1 µM] | -8% | 8%[38.3 µM] | -5 | -89* | -9%
O=C(NC(=S)Nc1ccc(N2CCOCC2)cc1)c1cccc(Cl)c1 | 9% | ? | 7% | . | ? | -23%
O=C(O)CC1NC(=S)N(c2ccccc2)C1=O (centres undefined) | 0%[46.1 µM] | 5% | -2% | 4 | 7 | -12%
Cc1cc([N+](=O)[O-])nn1CC(=O)Nc1nccs1 | 8% | -1% | 3% | . | -89* | -7%
COc1cc([N+](=O)[O-])ccc1NC(=O)CCCOc1cc(C)ccc1C | -19% | 28µM* | 17% | -10 | -14 | -19%
CC1CCCC(C)N1C(=O)Cn1c(SCC(=O)Nc2ccc3c(c2)OCO3)nc2ccccc21 (centres undefined) | ? | 5µM* | -2%[38.3 µM] | 5 | ? | -15%
O=C(/C=C/c1ccccc1Cl)NC1CCS(=O)(=O)C1 (centres undefined) | -3% | 7% | 0% | . | . | .
COCc1cc(=O)[nH]c(Nc2nc3ccccc3o2)n1 | -20%[46.1 µM] | 15% | -7%[38.3 µM] | -2 | -17 | -13%
CCOC(=O)COc1cccc2c(=O)n(CC(=O)N3CCc4ccccc43)ccc12 | 9%[46.1 µM] | -5% | ? | -8 | -111* | -12%
COc1ccc2nc(NC(=O)CN(c3ccc(C)cc3)S(=O)(=O)c3c(C)nn(C)c3C)sc2c1 | ? | -6% | 28%[38.3 µM] | 21 | 18 | ?
Cc1ccc(CNC(=O)C(C)OC(=O)c2ccco2)cc1 (centres undefined) | ? | 3% | 2%[38.3 µM] | -2 | ? | -13%
COc1ccc(-c2[nH]ncc2CN(C)Cc2nonc2C)c(OC)c1 | 4% | 5% | . | . | . | .
COc1ccc(/C=N/NC2=NCCCCC2)c(OC)c1 | 3% | ? | 10% | . | . | .
COc1ccccc1N1Cc2ccccc2C1 | -4%[46.1 µM] | 8.9µM* | 6%[38.3 µM] | 2 | ? | ?
COc1ccc2nc(SCC(=O)Nc3ccccc3C)[nH]c2c1 | -8%[46.1 µM] | ? | -20%[38.3 µM] | -1 | -16 | -20%
COc1ccc(C(=O)c2ccc(OC)c(Br)c2)cc1Br | -15% | 20µM* | 1% | . | ? | -16%
CCCCOc1ccc(C(=O)NCc2ccccn2)cc1 | -5%[46.1 µM] | -3% | 7%[38.3 µM] | 1 | -7 | ?
COCCn1cnc2c(c1=O)c1nc3ccccc3nc1n2/N=C/c1ccco1 | -15% | . | . | . | . | .
COc1ccc(S(=O)(=O)N[C@H](C(=O)N2CC[C@@]3(O)CCCC[C@H]3C2)c2ccccc2)cc1 | -9%[46.1 µM] | 13µM* | -2%[38.3 µM] | -7 | 22 | -1%
